# Source: PubChem BioAssay (EPA / NIEHS)
# Several values for one entry are separate records, joined by “and”; a condition that tells them apart may be missing. Identical values can stand only once. Records with an inconclusive call do not appear. Where a structure was tested more than once in an assay, its records may differ in their call. Activity calls are given as the source filed them. Rule for the calls: active = hit-call score of the fitted dose curve at least 0.9, where 1 is the maximum; inconclusive = response in the unintended direction; inactive = score below 0.9. *1 amine or outer side, *2 acyl side, *3 side chain or, on linkers, in order; H or OH if unused. Where a SMILES comes first, the peptide text is derived from it. Bridges are numbered along the chain shown (N, C = ends). Roman numbers before positions name the chains, in order. [ ]: non-standard residue; d: D form. Actinocin(9to1) = Cc1c2oc3c(C)ccc(C(=O)[*:1])c3nc-2c(C(=O)[*:2])c(N)c1=O; NMeV = CN[C@H](C(=O)O)C(C)C; Sar = CNCC(=O)O
# Molecular target: Cellular tumor antigen p53 (Homo sapiens) (UniProt P04637)
# Assay: TOX21_p53_BLA_p2_ratio: Tox21 HCT-116 p53 Agonism Beta-lactamase Assay, Ratio, Phase 2 (AID 2283592)
# Source text: TOX21_p53_BLA_p2 is a cell-based, single-readout assay that uses HCT116, a human intestinal cell line, […] in a 1536-well plate.TOX21_p53_BLA_p2_ratio is an assay readout measuring reporter gene via receptor activity and designed using inducible reporter (beta lactamase induction) detected with GAL4 b-lactamase reporter gene. The signal is derived from the ratio of cleaved (ch2) to uncleaved (ch1) reporter gene substrate used as the measure of target activity.Data from the assay component TOX21_p53_BLA_p2_ratio was analyzed into 1 assay endpoint. This assay endpoint, TOX21_p53_BLA_p2_ratio, was analyzed in the positive analysis fitting direction relative to DMSO as the negative control and baseline of activity. Using a type of inducible reporter, gain-of-signal activity can be used to understand changes in the reporter gene as they relate to the gene TP53. Furthermore, this assay endpoint can be referred to as a primary readout, because this assay has produced multiple assay endpoints and this ratio serves a reporter gene function to understand target activity. To generalize the intended target to other relatable targets, this assay endpoint is annotated to the DNA binding intended target family, where the subfamily is tumor suppressor.
# Thawing Method: Place 14 mL of pre-warmed thaw medium into a 15 mL of conical tub. Remove the vial of cells to be thawed from liquid nitrogen and thaw rapidly by placing at 37C in a water bath with gentle agitation for 1-2 minutes. Decontaminate the vial by wiping with 70% ethanol before opening in a biological safety cabinet. Transfer the vial contents drop-wise into 14 mL of thaw medium in a sterile 15-mL conical tub. Centrifuge cells at 900 rpm for 4 minutes and resuspend in thaw medium. Transfer contents to the T75 tissue culture flask containing Thaw Medium and place flask in a humidified 37C/5% CO2 incubator. Switch to growth medium at first passage.Propagation Method: Aspirate medium, rinse once in DPBS, add 0.25% Trypsin/EDTA and swirl to coat the cell evenly. Add an equal volume of Growth Medium to inactivate Trypsin after 2-3 minutes incubation at 37C. Centrifuge cells at 900 rpm for 4 minutes and resuspend in growth medium. Cell should be passage or fed at least twice a week.Assay Protocol: Harvest cells from culture in growth medium and resuspend in assay medium. 2.2 Dispense 4000 cells/5 uL/well into 1536-well black/clear bottom plates using a Multidrop dispenser. After the cells were incubated at 37C for 5 hours, 23 nL of compounds dissolved in DMSO were transferred to the assay plate by a PinTool resulting in a 217-fold dilution. Incubate the plates for 16 hours at 37C, 5% CO2. Add 1 uL of 6X LiveBLAzer FRET B/G (CCF4-AM) Substrate Mixture to each well using a BioRAPTR dispenser and incubate the plates at room temperature for 2 hours. Measure fluorescence intensity at 460 and 530 nm emission and 405 nm excitation by an Envision detector. Data is expressed as the ratio of 460nm/530nm emissions. Add 4 uL of Cell-titer Glo to each well using BioRAPTR and incubate the plates at room temperature for 2 hours. Measure fluorescence intensity by a VewLux plate reader.
# Cellular tumor antigen p53 (Homo sapiens), sequence (P04637 whole entry, looked up): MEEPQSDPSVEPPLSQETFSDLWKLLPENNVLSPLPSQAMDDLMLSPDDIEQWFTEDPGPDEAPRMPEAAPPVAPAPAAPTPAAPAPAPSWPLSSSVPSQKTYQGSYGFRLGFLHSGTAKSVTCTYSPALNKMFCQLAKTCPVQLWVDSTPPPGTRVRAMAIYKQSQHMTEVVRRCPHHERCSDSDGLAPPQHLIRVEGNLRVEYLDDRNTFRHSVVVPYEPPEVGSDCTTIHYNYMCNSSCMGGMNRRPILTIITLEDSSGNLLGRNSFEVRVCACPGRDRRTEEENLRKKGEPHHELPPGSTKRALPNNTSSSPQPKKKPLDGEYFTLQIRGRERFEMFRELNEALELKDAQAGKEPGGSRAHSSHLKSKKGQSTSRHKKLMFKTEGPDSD
SMILES,outcome,AC50
C[C@H](Cc1ccc(O)c(O)c1)[C@@H](C)Cc1ccc(O)c(O)c1,inactive,–
"Cc1c2oc3c(C)ccc(C(=O)N[C@@H]4C(=O)N[C@H](C(C)C)C(=O)N5CCC[C@H]5C(=O)N(C)CC(=O)N(C)[C@@H](C(C)C)C(=O)O[C@@H]4C)c3nc-2c(C(=O)N[C@@H]2C(=O)N[C@H](C(C)C)C(=O)N3CCC[C@H]3C(=O)N(C)CC(=O)N(C)[C@@H](C(C)C)C(=O)O[C@@H]2C)c(N)c1=O (I: T[dV]P[Sar][NMeV] / II: T[dV]P[Sar][NMeV]; ester I:1-I:C, II:1-II:C; linker I:N-II:N via Actinocin(9to1))",–,0.163 nM (active) and 3.91 nM (active)
CCCN(CCC)C(=O)C(CCC(=O)OCCCN1CCN(CCOC(=O)Cc2c(C)n(C(=O)c3ccc(Cl)cc3)c3ccc(OC)cc23)CC1)NC(=O)c1ccccc1 (stereo unspecified),inactive,–
Cc1ccc(S(=O)(=O)NC(=O)NN2CC3CCCC3C2)cc1 (stereo unspecified),inactive,–
CC(C)(C)C(=O)O,inactive,–
CN(C)C/C=C(/c1ccc(Br)cc1)c1cccnc1,inactive,–
CCCCS,inactive,–
CCCOc1ccc2nc(NC(=O)OC)sc2c1,–,0.653 µM (active)
CCN1CCC[C@H]1CNC(=O)c1c(O)c(Cl)cc(Cl)c1OC,inactive,–
Cc1cccc([N+](=O)[O-])c1C(=O)O,inactive,–
CC(=O)OCC1=C(C(=O)O)N2C(=O)[C@@H](NC(=O)Cc3cccs3)[C@H]2SC1,inactive,–
C=CCCC,inactive,–
O=C(O)C1CCCN1 (stereo unspecified),inactive,–
OCCN(CCO)c1cccc(Cl)c1,inactive,–
O=c1n(CCCN2CCN(c3cccc(Cl)c3)CC2)nc2ccccn12,inactive,–
c1cc(N(CC2CO2)CC2CO2)ccc1Cc1ccc(N(CC2CO2)CC2CO2)cc1 (stereo unspecified),–,26.8 µM (active)
CO[C@@H]1[C@H](OC(=O)/C=C/C=C/C=C/C=C/C(=O)O)CC[C@]2(CO2)[C@H]1[C@@]1(C)O[C@@H]1CC=C(C)C,inactive,–
CCn1cc(C(=O)O)c(=O)c2cc(F)c(N3CCNCC3)nc21,inactive,–
CCc1ccc(C)cc1,inactive,–
NCCCNCCCCNC(=O)C(O)NC(=O)CCCCCCN=C(N)N (stereo unspecified),inactive,–

SMILES,outcome,AC50
CNCCc1ccccn1,inactive,–
CCC=CC#N,inactive,–
O=C(O)C(Cc1cc(I)c(O)c(I)c1)c1ccccc1 (stereo unspecified),inactive,–
CNC(=O)CN(CCN(CCN(CC(=O)[O-])CC(=O)NC)CC(=O)[O-])CC(=O)[O-].O.[Gd+3],inactive,–
C=CCOC(=O)C(=C)C,inactive,–
O=[N+]([O-])c1ccc(/C=N\O)o1,inactive,–
CN1[C@@H]2CC[C@H]1CC(NC(=O)n1c(=O)[nH]c3ccccc31)C2 (stereo partly specified),inactive,–
NCCCC[C@H](NC(=O)[C@@H]1CCCN1C(=O)[C@@H]1CSSC[C@H](N)C(=O)N[C@@H](Cc2ccccc2)C(=O)N[C@@H](Cc2ccccc2)C(=O)N[C@@H](CCC(N)=O)C(=O)N[C@@H](CC(N)=O)C(=O)N1)C(=O)NCC(N)=O,inactive,–
Oc1ccc(Oc2ccccc2)cc1,–,45 µM (active)
c1ccncc1,inactive,–
CCCCOC(=O)/C=C\C(=O)OCCCC,inactive,–
CC(COc1ccc(C(C)(C)C)cc1)OS(=O)OCCCl (stereo unspecified),inactive,–
CC1=CC(=O)CC(C)(C)C1=O,inactive,–
CCOc1ccc(NC(C)=O)cc1N,inactive,–
C=C[C@]1(C)C[C@@H](OC(=O)CO)[C@]2(C)[C@H](C)CC[C@]3(CCC(=O)[C@H]32)[C@@H](C)[C@@H]1O,inactive,–
CC(=O)O[C@H]1C[C@@]2(C)[C@@H](C[C@@H](O)[C@H]3[C@@]4(C)CC[C@@H](O)[C@@H](C)[C@@H]4CC[C@@]32C)/C1=C(\CCC=C(C)C)C(=O)O,inactive,–
O=C(NC1CCN(CCc2c[nH]c3ccccc23)CC1)c1ccccc1,inactive,–
C[C@@]12C(=O)OC(=O)[C@]1(C)C1CCC2O1,–,0.446 µM (active)
N#CC(c1ccc(Cl)cc1)c1c(Cl)cc(-n2ncc(=O)[nH]c2=O)cc1Cl (stereo unspecified),–,19.6 µM (active)
C[C@H](CCC(=O)O)[C@H]1CC[C@H]2[C@@H]3CC[C@@H]4C[C@H](O)CC[C@]4(C)[C@H]3C[C@H](O)[C@]12C,inactive,85.4 µM (active)
